# In PubChem BioAssay (Tox21):
# Records with an inconclusive call do not appear. Calls of active or inactive are those of the source. The call rests on the fitted dose curve; in most records, active means well fitted cell-killing curve with a large enough effect in the repeat runs; inconclusive means weak or mixed curves, or effect the other way; inactive means flat fitted curve, though single readings scatter.
# Test: qHTS assay to identify small molecule antagonists of the retinoid acid receptor (RAR) signaling pathway - cell viability counter screen (AID 1159551); further: nearly all actives have a fitted effect of over 35% in size
# Conditions: C3RL4 cells viability, ATP luminescence (CellTiter-Glo), 6 h; series mostly up to 92.4 µM
# Source text: U.S. Tox21 Program National Center for Advancing Translational Sciences [NCATS] NIH Chemical Genomics Center [NCGC] U.S. Environmental Protection Agency [EPA] National Institutes of Environmental Health Sciences [NIEHS] National Toxicology Program [NTP] U.S. Food and Drug Administration [FDA] Tox21 Assay Overview: All-trans Retinoic acid (atRA) is the potent natural metabolite of retinol and plays an important role in normal embryonic development and maintenance of cellular phenotype in adult animals. atRA is the activating ligand for the retinoic acid receptors (RARs) which form heterodimers with retinoid X receptors (RXRs) on the retinoic acid response element (RARE). Through activation of the RAR/RXRs nuclear receptors, atRA regulates the transcription of a large number of protein-coding genes and regulatory RNAs. Intracellular levels of atRA are controlled by the retinol signaling pathway (RSP) that regulates the biosynthesis and catabolism of atRA to maintain physiological levels. Chemicals that interfere with the RSP can cause abnormal intracellular levels of atRA and therefore are potential developmental toxicants. To assess compounds for the potential adverse effect on embryonic development through interfering with retinol signaling, a cell-based RARE luciferase reporter gene assay was used. C3RL4 cell line (OARSA/CFSAN/FDA, Laurel, MD) was used to screen Tox21 10K compound library for identifying inhibitors of the RSP. Also cytotoxicity was assessed by determining the viability of cells based on the quantitation of ATP.
# Tox21 Assay Protocol Summary: C3RL4 cells were seeded at 1,000/well in 4 uL of assay medium into white solid 1,536-well tissue culture plates (Greiner Bio-One North America Inc. Monroe, NC) using a Multidrop Combi (Thermo Scientific, Waltham, MA) dispenser. After incubation at 37 C and 5% CO2 for an overnight, 23 nL of compounds dissolved in DMSO, positive control or DMSO only were transferred by a Pintool station (Kalypsys, San Diego, CA). One ul of 1 uM (final concentration) of Retinol was added right after the compound addition by using a Flying Reagent Dispenser (FRD) (Aurora Discovery, San Diego, CA). After 6 hr incubation at 37 C and 5% CO2, 5 uL of CellTiter-Glo reagent (Promega Corporation, Madison, WI) was added to each assay plate using an FRD. Luminescence was quantified on a ViewLux plate reader (PerkinElmer, Waltham, MA) after 30 min incubation at room temperature.
# On the % scale 0 is the no-effect control and ±100 the full control effect.
SMILES,outcome,"activity change, negative = cytotoxicity"
CO[Si](CCCn1c(=O)n(CCC[Si](OC)(OC)OC)c(=O)n(CCC[Si](OC)(OC)OC)c1=O)(OC)OC,inactive,
CCC/C=C(\C=O)CC,inactive,
CC1=NN(c2ccc(S(=O)(=O)O)cc2)C(=O)C1,inactive,
CCCCOCC(C)O (stereo not given),inactive,
O=C(NCN1CCOCC1)c1cnccn1,inactive,
Cc1cccc(Cl)c1,inactive,
OC1(c2ccc(Cl)cc2)CCNCC1,inactive,
CC(Oc1cc(Cl)ccc1Cl)C(=O)O (stereo not given),inactive,
CC(CO)(CO)CO,inactive,
CC(=O)C(C)O (stereo not given),inactive,
CCCSSCCC,inactive,
c1ccc(-c2nn[nH]n2)cc1,inactive,
CC(=O)CCC1=C(C)CCCC1(C)C,inactive,
CC(=O)OCC(=O)Nc1cc(C#N)cc(NC(=O)COC(C)=O)c1Cl,inactive,
CN(C)CCCCl,inactive,
CC(O)COC(C)(C)C (stereo not given),inactive,
CC(C)=CCC/C(C)=C/COC=O,inactive,
CCCCC1CCC(O)CC1 (stereo not given),inactive,
O=C[O][Al]([O]C=O)[O]C=O,inactive,
CC1CCc2c(N3CCC(O)CC3)c(F)cc3c(=O)c(C(=O)O)cn1c23 (stereo not given),inactive,

SMILES,outcome,"activity change, negative = cytotoxicity"
CC(=O)CCc1ccc(OC(C)=O)cc1,inactive,
O=C1c2ccccc2C(=O)c2cc(Cl)ccc21,,3.77% [at 8.39 µM] (inactive)
CCCCCCC1(C)CCC(=O)O1 (stereo not given),inactive,
CC(=O)O[Si](C)(OC(C)=O)OC(C)=O,inactive,
OCC1(CO)COCOC1,inactive,
COC(C)(OC)OC,inactive,
CC(C)=CCC[C@@](C)(O)[C@H]1CC=C(C)CC1,inactive,
COP(=O)(O)OP(=O)(O)OC,inactive,
O=C=NCC1CCCC(CN=C=O)C1 (stereo not given),inactive,
CC1=C(C(=O)O)N2C(=O)[C@@H](NC(=O)[C@H](N)C3=CCC=CC3)[C@H]2SC1,inactive,
Cc1ccc(C)c([N+](=O)[O-])c1,inactive,
COc1cc2c(cc1OC)C(=O)C(CC1CCN(Cc3ccccc3)CC1)C2 (stereo not given),inactive,
O=C(O)CONC(=O)c1ccccc1,inactive,
COc1ccc2c(c1)c1c3n2CCN(C)C3=NCC1,inactive,
C=CCCCCCCCC,inactive,
N[C@@H](CSCCCO)C(=O)O,,5.07% [at 19 µM] (inactive)
CN(C)CCCO[C@@H]1[C@H]2OC(C)(C)O[C@H]2O[C@@H]1C(O)CO (stereo not given in full),inactive,
CC/C(C)=N\O[Si](C)(O/N=C(\C)CC)O/N=C(\C)CC,inactive,
CN(C)CC/C=C1/c2ccccc2COc2ccc(CC(=O)O)cc21,inactive,
Cc1ccccc1C(N)=O,inactive,
